Source: PubChem BioAssay
Active and inactive are the calls of the source. Unless noted, no rule for the calls is given here.

Key:
[1] = test system: Wnt5a (protein binding on small-molecule microarray); experiment: small molecules binding Wnt5a protein – biophysical, small-molecule microarray, 635/667 nm fluorescence, primary screen (AID 1142); conditions: 635 nm fluorescence, higher = more signal;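 also: fluorescence read at 667 nm with signal to noise per printed feature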
[2] = ATP-based viability of Huh7 replicon cells – cell-based, CellTiter-Glo luminescence, basal, 48 h, cytotoxicity control for HCV replication inhibitor project, primary screen (AID 1143); conditions: higher = more signal, called active from +8 up or from −8 down;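 also: Huh7 hepatoma cells carrying a hepatitis C replication reporter with no stimulus; test concentration not given here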
[3] = Pseudomonas biofilm growth suppression – PAO1 strain, BacTiter-Glo luminescence, LB-PBS, primary screen (AID 1144); conditions: P. aeruginosa PAO1 biofilm, 12 h, higher = more signal
[4] = basal CRE-LacZ reporter activity in PC12 – cell-based, unstimulated, primary screen (AID 1145); conditions: no forskolin, luminescence, 4.5 h, higher = more signal, called active from +8 up or from −8 down
[5] = forskolin-driven CRE-LacZ activity in PC12 – cell-based, CRE-LacZ reporter, forskolin-stimulated, primary screen (AID 1146); conditions: luminescence, 4.5 h, higher = more signal, called active from +8 up or from −8 down;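 also: PC12 cells with 6xCRE LacZ reporter stimulated by forskolin 10 µM; beta-galactosidase reporter signal reflecting CREB driven transcription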
[6] = target: Streptavidin (Streptomyces avidinii) (UniProt P22629); experiment: compounds binding control protein streptavidin – biophysical, small-molecule microarray, 635/667 nm fluorescence, artefact control for SMM compound annotation, primary screen (AID 1147); conditions: higher = more signal;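 also: signal reflects streptavidin binding to arrayed compounds as a control protein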
Sequence of Streptavidin (Streptomyces avidinii) (P22629 whole entry, looked up): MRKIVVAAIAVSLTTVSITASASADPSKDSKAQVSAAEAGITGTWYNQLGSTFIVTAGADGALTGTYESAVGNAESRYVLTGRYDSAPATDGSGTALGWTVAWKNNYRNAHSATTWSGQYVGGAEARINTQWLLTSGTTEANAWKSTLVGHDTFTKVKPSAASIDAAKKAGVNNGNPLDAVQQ

[7] = probe aInhba binding on compound microarray – biochemical, small-molecule microarray, 635/667 nm fluorescence, primary screen (AID 1148); conditions: higher = more signal;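 also: score merges 667nm spot fluorescence with signal-to-noise for antibody binding to printed compounds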
[8] = target: Torsin-1A (Homo sapiens) (UniProt O14656); experiment: TOR1A wild-type binding on microarray – cell lysate, small-molecule microarray, lysate, 635/667 nm, primary screen (AID 1149); conditions: COS7 hTOR1A-WT lysate, 635 nm fluorescence, higher = more signal
Sequence of Torsin-1A (Homo sapiens) (O14656 whole entry, looked up): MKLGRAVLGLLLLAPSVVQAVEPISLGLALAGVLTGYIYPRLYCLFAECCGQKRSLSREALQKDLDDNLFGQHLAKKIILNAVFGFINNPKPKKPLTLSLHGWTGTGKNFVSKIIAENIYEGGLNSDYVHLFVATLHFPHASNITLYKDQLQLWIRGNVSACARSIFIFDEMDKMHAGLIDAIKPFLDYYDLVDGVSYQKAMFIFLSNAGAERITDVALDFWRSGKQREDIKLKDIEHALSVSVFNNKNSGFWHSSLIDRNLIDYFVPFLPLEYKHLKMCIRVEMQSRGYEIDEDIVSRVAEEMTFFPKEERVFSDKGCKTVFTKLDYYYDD

[9] = target: Torsin-1A (Homo sapiens) (UniProt O14656); experiment: torsin A mutant lysate binding on microarrays – cell lysate, small-molecule microarray, COS7 lysate, 635/667 nm fluorescence, primary screen (AID 1150); conditions: COS7 hTOR1A mutant lysate, 635 nm fluorescence, higher = more signal;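 also: score pools 667 nm emission and signal to noise measuring lysate protein binding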
[10] = test system: Sonic hedgehog protein (Shh); experiment: Sonic hedgehog microarray binding compounds – biochemical, small-molecule microarray, 635/667 nm fluorescence, primary screen (AID 1151); conditions: 635 nm fluorescence, higher = more signal;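 also: Shh protein binding to compounds spotted on small-molecule microarray slides; score combines spot fluorescence intensity with signal-to-noise across triplicate slides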
[11] = optical density shifts of acrAB sulA E. coli – strain DRC41, OD650, 48 h, E. coli filamentation inducer project, primary screen (AID 1152); conditions: higher = more signal, called active from +8 up or from −8 down;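 also: E. coli MC1000 strain DRC41 lacking acrAB efflux pump and sulA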
[12] = probe aLefty1 binding on compound microarray – biochemical, small-molecule microarray, 635/667 nm fluorescence, primary screen (AID 1153); conditions: higher = more signal;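 also: score merges spot fluorescence with signal-to-noise ratio from the scanned slide images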
[13] = plasmodial surface anion channel blockers, osmotic lysis – cell-based, P. falciparum Indochina, OD700, 1 h, primary screen (AID 1154); conditions: P. falciparum Indochina infected RBC osmotic lysis, higher = more signal, called active from +8 up or from −8 down
[14] = plasmodial surface anion channel blockers, osmotic lysis – cell-based, P. falciparum Indochina, OD700, 2 h, primary screen (AID 1155);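 also: lysis reports solute entry through the parasite surface anion channel PSAC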; conditions: P. falciparum Indochina infected erythrocytes, higher = more signal, called active from +8 up or from −8 down
[15] = changes in parasitized red cell lysis, either direction – P. falciparum Indochina, OD700, 3 h, PSAC antagonist project, primary screen (AID 1156); conditions: P. falciparum-infected erythrocytes, osmotic lysis, higher = more signal, called active from +8 up or from −8 down
[16] = plasmodial surface anion channel blockers, osmotic lysis – cell-based, P. falciparum Indochina, OD700, 18 h, primary screen (AID 1157); conditions: P. falciparum Indochina infected erythrocytes, osmotic lysis OD700, 18 h; higher = more signal, called active from +8 up or from −8 down
[17] = S6 kinase pathway phospho-S6 level changes – cell-based, A549, cytoblot, luminescence, serum-stimulated, primary screen (AID 1158); conditions: 5 h, higher = more signal;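 also: serum-stimulated A549 lung adenocarcinoma cells; signal is phosphorylated S6 detected by cytoblot immunostaining with HRP secondary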
[18] = target: NADPH oxidase 2 (Homo sapiens) (UniProt P04839); experiment: compounds shifting NOX2 Amplex Red fluorescence – cell-based, HEK293-NOX2, PMA-stimulated, NOX inhibitor project, primary screen (AID 1159); conditions: 45 min, higher = more signal, called active from +8 up or from −8 down; also: test concentration not given here
Sequence of NADPH oxidase 2 (Homo sapiens) (P04839 whole entry, looked up): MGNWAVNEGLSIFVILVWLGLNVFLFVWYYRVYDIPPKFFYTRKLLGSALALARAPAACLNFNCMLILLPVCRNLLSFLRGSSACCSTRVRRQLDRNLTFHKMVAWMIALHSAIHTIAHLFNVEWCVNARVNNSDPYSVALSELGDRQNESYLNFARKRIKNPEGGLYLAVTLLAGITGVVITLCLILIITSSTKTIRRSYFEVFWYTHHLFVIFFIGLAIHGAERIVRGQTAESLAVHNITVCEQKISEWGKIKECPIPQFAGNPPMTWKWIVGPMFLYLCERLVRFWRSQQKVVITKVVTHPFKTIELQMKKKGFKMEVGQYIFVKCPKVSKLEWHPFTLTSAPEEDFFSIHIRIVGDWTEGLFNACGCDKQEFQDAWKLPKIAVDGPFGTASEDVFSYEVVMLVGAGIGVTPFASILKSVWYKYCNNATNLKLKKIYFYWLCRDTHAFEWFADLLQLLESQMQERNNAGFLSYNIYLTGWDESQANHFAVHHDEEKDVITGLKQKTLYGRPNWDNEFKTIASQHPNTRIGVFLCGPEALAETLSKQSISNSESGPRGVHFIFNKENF

[19] = target: NADPH oxidase 4 (Homo sapiens) (UniProt Q9NPH5); experiment: compounds shifting NOX4 Amplex Red fluorescence – cell-based, HEK293-NOX4, tetracycline-induced, NOX inhibitor project, primary screen (AID 1160); conditions: HEK293-NOX4, Amplex Red H2O2 fluorescence, 45 min; higher = more signal, called active from +8 up or from −8 down
Sequence of NADPH oxidase 4 (Homo sapiens) (Q9NPH5 whole entry, looked up): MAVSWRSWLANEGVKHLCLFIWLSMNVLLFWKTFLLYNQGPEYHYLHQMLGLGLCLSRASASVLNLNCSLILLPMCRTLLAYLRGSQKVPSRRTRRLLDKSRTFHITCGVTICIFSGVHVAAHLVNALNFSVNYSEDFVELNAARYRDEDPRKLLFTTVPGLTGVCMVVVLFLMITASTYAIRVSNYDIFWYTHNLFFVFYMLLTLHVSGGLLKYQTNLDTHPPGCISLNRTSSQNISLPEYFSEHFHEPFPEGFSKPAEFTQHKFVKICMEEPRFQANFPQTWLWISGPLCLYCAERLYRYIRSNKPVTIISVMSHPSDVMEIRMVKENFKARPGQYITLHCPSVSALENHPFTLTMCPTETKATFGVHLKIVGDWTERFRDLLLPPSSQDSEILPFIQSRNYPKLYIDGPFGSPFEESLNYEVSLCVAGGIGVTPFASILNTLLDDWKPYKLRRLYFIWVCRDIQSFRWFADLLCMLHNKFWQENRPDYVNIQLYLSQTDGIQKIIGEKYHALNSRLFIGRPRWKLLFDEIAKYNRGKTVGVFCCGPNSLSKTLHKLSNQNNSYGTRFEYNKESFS

[20] = target: NADPH oxidase 5 (Homo sapiens) (UniProt Q96PH1); experiment: compounds shifting NOX5 Amplex Red fluorescence – cell-based, HEK293-NOX5, NOX inhibitor project, primary screen (AID 1161); conditions: HEK293-NOX5, ionomycin, 45 min, higher = more signal
Sequence of NADPH oxidase 5 (Homo sapiens) (Q96PH1 whole entry, looked up): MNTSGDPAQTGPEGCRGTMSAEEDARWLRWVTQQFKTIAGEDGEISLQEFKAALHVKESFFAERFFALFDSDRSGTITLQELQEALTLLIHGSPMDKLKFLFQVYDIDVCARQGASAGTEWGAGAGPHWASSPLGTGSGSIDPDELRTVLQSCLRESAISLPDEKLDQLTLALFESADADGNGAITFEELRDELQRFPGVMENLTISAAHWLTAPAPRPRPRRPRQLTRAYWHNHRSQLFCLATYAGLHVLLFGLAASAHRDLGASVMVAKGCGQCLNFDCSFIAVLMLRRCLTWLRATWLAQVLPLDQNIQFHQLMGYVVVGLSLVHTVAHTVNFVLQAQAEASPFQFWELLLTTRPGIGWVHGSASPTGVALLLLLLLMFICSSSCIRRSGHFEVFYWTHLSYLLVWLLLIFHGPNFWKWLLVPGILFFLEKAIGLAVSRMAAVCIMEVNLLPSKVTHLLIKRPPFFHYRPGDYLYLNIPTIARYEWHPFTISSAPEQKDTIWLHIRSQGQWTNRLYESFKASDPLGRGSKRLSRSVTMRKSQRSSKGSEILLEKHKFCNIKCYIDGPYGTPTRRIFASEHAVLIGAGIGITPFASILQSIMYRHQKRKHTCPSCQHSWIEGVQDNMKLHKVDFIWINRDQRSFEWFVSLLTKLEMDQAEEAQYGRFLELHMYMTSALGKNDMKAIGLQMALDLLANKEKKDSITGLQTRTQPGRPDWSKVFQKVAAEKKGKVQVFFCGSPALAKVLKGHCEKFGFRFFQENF

Compound	composite z-score [1]	z-score [2]	z-score [3]	z-score [4]	z-score [5]	composite z-score [6]	composite z-score [7]	composite z-score [8]	composite z-score [9]	composite z-score [10]	z-score [11]	composite z-score [12]	z-score [13]	z-score [14]	z-score [15]	z-score [16]	z-score [17]	z-score [18]	z-score [19]	z-score [20]
CCC(CC)C(O)C1C=CC2C(=O)N(c3ccccc3)C(=O)C2N1Nc1ccccc1F (stereo not given)	0.0501	-1.14 (inactive)	-0.615 (inactive)	-0.62 (inactive)	0.492 (inactive)	0.292	-0.0044	0.838	0.597	-0.455	-0.372 (inactive)	0.0315	0.834 (inactive)	0.412 (inactive)	0.164 (inactive)	0.584 (inactive)	-0.364	0.223 (inactive)	-0.0786 (inactive)	-0.39
CCOC(=O)C1=CCC(c2cc3ccccc3[nH]2)N(CCN2CC(C(=O)OCC)=CCC2c2cc3ccccc3[nH]2)C1 (stereo not given)	0.125	-1.74 (inactive)	-1.85 (inactive)	-0.275 (inactive)	-0.684 (inactive)	0.428	0.162	0.0418	0.104	0.54	-0.889 (inactive)	0.379	4.01 (inactive)	1.41 (inactive)	2.42 (inactive)	1.03 (inactive)	1.56	-0.756 (inactive)	-0.315 (inactive)	-0.307
O=C1N(CCS(=O)(=O)c2ccccc2)c2ccccc2C[C@]12N=C(c1ccc(OCCCO)cc1)O[C@@H]2c1ccccc1	0.553	-1.62 (inactive)	0.851 (inactive)	0.0219 (inactive)	-1.4 (inactive)	0.404	0.0944	0.903	1.41	0.372	-0.499 (inactive)	0.732	26.3 (active)	18.6 (active)	1.85 (inactive)	2.95 (inactive)	-0.18	-0.304 (inactive)	0.615 (inactive)	0.627
C=CCOC(=O)[C@H]1[C@@H]2C(=O)O[C@@H](c3ccccc3)[C@@H](c3ccccc3)N2[C@@H](c2ccc(OCCOC(=O)[C@H]3C[C@H]4C(=O)N[C@@H](CC(C)C)C(=O)N4[C@H]3c3ccc(O)cc3)cc2)[C@]12C(=O)Nc1ccccc12	0.809	-0.351 (inactive)	-1.22 (inactive)	-0.26 (inactive)	0.146 (inactive)	0.137	0.0544	0.739	1.18	2.06	0.324 (inactive)	0.13	1.64 (inactive)	0.998 (inactive)	3.83 (inactive)	0.964 (inactive)	0.758	1.2 (inactive)	0.776 (inactive)	1.4
COCCn1c(C(=O)N(C)C)cc2c1C[C@H]1CN(C(=O)c3ccccc3)[C@@](Cc3ccc(OC)cc3)(C(=O)OC)[C@@H]21	0.198	-1.27 (inactive)	0.491 (inactive)	0.776 (inactive)	0.0711 (inactive)	0.572	-0.0237	0.236	1.11	-0.472	-1.18 (inactive)	0.256	5.82 (inactive)	0.846 (inactive)	1.36 (inactive)	1.23 (inactive)	-0.164	0.556 (inactive)	1.43 (inactive)	1.24
CN1C(=O)C2C(C1=O)C1C=C(CCCO)C2C(C2CC2)N1Cc1cccc(OC(F)(F)F)c1 (stereo not given)	-0.317	-0.591 (inactive)	0.55 (inactive)	-0.348 (inactive)	1.3 (inactive)	0.851	-0.101	1.03	1.76	-0.525	-0.771 (inactive)	-0.295	1.34 (inactive)	0.505 (inactive)	0.627 (inactive)	0.402 (inactive)	-0.546	0.561 (inactive)	0.568 (inactive)	1.2
CCCC[C@H]1OB(O)C[C@H]2C1=C(COc1ccccc1)C[C@H]1C(=O)C=CC(=O)[C@H]12	0.119	-0.578 (inactive)	-0.327 (inactive)	6.38 (inactive)	2.07 (inactive)	0.0073	-0.158	0.372	0.274	1.38	1.55 (inactive)	-0.134	1.49 (inactive)	0.0962 (inactive)	0.129 (inactive)	0.134 (inactive)	-0.0871	-0.429 (inactive)	-1.48 (inactive)	-5.03
C=CCOC(=O)[C@@H]1[C@H]2C(=O)O[C@H](c3ccccc3)[C@H](c3ccccc3)N2[C@H](c2ccc(OCCOC(=O)[C@H]3C[C@H]4C(=O)NCC(=O)N4[C@H]3c3cccc(OCCO)c3)cc2)[C@@]12C(=O)Nc1ccc(I)cc12	0.569	-0.357 (inactive)	-0.71 (inactive)	-0.264 (inactive)	-0.0891 (inactive)	0.808	0.0228	0.724	0.702	1.88	-0.27 (inactive)	0.248	1.5 (inactive)	1.56 (inactive)	1.06 (inactive)	1.26 (inactive)	0.117	1.54 (inactive)	0.436 (inactive)	1.55
[N-]=[N+]=NCc1ccccc1[C@@H]1OC(c2ccc(OCCCO)cc2)=N[C@]1(Cc1ccccc1N=[N+]=[N-])C(=O)NCC(O)CO (stereo not given in full)	0.88	-1.49 (inactive)	0.12 (inactive)	0.47 (inactive)	-0.806 (inactive)	1.74	0.791	0.553	1.65	-0.771	0.553 (inactive)	1.31	20.2 (active)	5.06 (inactive)	1.09 (inactive)	1.1 (inactive)	-0.0256	-0.868 (inactive)	0.704 (inactive)	1.5
